Some of the results follow. Calls of active or inactive are those of the source.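 How the source made its calls: active means EC50 under a set limit for hydrogen peroxide production with the reducing agent DTT present; inactive means the rest.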

Our source for the EC50 and activation values is PubChem BioAssay AID1234 (University of Pittsburgh Molecular Library Screening Center, 2008).

This assay can be described thus: DTT-dependent H2O2 generation by redox cyclers, dose response, artefact control for MLSCN library redox annotation, biochemical, 10-point concentration response, NIH library profiling (AID 1234). The conditions noted are these: DTT-dependent redox cycling H2O2, phenol red-HRP absorbance; activation: H2O2 generation, at 50 µM, stronger effect = higher value.

For orientation: EC50 means the concentration that produces a half-maximal response. `CCOC(=O)c1c(C)[nH]c2c1-c1ccccc1C(=O)C2=O`: the EC50 is 430 nM (active) and the activation came to 129%.
